According to ChEMBL document CHEMBL2218924, “A broad activity screen in support of a chemogenomic map for kinase signalling research and drug discovery” (Biochem J, 2013):

Columns and labels:
[1] = molecular target: Protein kinase C eta type (Homo sapiens) (UniProt P24723); conditions: at 1 µM
[2] = molecular target: Protein kinase C eta type (Homo sapiens) (UniProt P24723); conditions: at 10 µM
[3] = molecular target: Protein kinase C theta type (Homo sapiens) (UniProt Q04759); conditions: at 1 µM
[4] = molecular target: Protein kinase C theta type (Homo sapiens) (UniProt Q04759); conditions: at 10 µM
[5] = molecular target: T1, Protein kinase C iota type (Homo sapiens) (UniProt P41743); conditions: at 1 µM
T1 sequence (whole entry): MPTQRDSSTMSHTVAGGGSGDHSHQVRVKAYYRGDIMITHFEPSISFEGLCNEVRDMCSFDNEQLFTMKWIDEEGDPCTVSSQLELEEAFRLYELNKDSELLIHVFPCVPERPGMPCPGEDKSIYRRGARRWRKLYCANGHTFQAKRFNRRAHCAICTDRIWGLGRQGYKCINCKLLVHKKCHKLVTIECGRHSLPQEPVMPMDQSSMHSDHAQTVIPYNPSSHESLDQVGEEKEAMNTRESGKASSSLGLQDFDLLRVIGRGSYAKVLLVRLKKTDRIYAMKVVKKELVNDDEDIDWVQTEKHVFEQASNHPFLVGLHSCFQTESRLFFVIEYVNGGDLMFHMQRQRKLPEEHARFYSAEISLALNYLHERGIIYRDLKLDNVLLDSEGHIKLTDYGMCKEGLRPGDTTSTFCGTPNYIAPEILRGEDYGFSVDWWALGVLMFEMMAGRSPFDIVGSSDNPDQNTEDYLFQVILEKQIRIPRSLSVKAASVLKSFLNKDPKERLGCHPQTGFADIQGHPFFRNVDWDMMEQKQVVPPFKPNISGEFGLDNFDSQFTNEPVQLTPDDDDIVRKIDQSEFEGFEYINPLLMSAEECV

[6] = molecular target: T1, Protein kinase C iota type (Homo sapiens); conditions: at 10 µM
[7] = molecular target: T2, Serine/threonine-protein kinase D1 (Homo sapiens) (UniProt Q15139); conditions: at 1 µM
T2 sequence (whole entry): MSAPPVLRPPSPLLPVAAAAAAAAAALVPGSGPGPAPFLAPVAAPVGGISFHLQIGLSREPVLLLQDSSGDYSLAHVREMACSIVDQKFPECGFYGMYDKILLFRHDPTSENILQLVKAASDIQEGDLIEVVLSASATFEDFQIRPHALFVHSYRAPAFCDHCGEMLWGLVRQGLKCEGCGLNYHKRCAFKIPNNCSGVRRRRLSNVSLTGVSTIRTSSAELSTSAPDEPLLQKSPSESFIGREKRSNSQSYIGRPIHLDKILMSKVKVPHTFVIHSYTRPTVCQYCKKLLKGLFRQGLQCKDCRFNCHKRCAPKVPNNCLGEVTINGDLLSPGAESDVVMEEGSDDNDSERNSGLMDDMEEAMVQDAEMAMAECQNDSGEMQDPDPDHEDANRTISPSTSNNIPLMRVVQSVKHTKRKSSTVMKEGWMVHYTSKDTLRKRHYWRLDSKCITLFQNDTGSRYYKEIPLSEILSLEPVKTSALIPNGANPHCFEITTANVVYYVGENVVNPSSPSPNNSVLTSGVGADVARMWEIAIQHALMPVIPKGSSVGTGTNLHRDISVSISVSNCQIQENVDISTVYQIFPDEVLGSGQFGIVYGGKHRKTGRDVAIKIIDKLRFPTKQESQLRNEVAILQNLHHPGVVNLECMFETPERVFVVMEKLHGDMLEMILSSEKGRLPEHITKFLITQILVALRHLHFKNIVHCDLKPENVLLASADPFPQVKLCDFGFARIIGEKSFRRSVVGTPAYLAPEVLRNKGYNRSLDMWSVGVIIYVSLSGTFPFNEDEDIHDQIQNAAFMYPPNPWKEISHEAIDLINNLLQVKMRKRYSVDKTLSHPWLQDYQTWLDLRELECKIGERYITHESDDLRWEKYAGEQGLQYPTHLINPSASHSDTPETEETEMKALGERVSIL

[8] = molecular target: T2, Serine/threonine-protein kinase D1 (Homo sapiens); conditions: at 10 µM
[9] = molecular target: T3, Serine/threonine-protein kinase D2 (Homo sapiens) (UniProt Q9BZL6); conditions: at 1 µM
T3 sequence (whole entry): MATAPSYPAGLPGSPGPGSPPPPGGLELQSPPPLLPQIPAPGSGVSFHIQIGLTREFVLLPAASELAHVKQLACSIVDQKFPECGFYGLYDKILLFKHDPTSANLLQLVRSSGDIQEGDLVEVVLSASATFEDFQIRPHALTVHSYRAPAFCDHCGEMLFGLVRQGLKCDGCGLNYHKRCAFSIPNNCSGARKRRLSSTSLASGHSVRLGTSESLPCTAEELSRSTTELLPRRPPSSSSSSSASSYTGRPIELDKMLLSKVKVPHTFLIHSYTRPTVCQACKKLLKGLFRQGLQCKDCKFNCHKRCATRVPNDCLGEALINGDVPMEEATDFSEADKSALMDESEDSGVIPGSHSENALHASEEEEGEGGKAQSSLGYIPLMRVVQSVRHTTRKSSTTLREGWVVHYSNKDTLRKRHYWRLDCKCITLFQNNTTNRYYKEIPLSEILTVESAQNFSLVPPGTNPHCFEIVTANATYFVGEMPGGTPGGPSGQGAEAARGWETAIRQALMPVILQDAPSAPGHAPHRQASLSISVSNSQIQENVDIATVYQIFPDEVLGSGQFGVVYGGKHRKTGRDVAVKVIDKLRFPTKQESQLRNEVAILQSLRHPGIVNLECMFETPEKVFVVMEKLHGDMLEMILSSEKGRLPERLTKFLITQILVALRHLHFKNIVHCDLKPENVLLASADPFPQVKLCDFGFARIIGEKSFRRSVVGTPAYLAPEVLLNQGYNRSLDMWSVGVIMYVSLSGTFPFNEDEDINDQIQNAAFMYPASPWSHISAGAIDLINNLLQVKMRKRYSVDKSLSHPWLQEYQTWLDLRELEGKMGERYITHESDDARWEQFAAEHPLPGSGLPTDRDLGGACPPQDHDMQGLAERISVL

[10] = molecular target: T3, Serine/threonine-protein kinase D2 (Homo sapiens); conditions: at 10 µM
[11] = molecular target: T4, cGMP-dependent protein kinase 1 (Homo sapiens) (UniProt Q13976); conditions: at 1 µM
T4 sequence (whole entry): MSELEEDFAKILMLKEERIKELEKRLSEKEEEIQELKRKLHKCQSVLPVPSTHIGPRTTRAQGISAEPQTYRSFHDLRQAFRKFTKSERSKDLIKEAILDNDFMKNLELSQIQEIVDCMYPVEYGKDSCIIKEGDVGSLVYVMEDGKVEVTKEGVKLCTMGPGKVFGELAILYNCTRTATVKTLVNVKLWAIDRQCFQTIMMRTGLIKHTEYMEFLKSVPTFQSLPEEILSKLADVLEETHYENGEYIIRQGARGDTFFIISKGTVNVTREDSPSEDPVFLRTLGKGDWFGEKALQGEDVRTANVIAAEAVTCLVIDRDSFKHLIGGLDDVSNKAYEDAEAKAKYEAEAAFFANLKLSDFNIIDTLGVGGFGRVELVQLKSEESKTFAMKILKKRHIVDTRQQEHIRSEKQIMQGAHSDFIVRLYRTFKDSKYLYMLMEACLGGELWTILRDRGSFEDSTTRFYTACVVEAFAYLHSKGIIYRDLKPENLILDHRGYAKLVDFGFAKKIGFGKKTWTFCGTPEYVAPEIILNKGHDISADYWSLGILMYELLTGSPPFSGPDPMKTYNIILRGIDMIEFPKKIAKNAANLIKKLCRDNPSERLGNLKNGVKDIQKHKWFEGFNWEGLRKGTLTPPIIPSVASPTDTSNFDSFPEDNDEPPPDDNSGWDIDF

[12] = molecular target: T4, cGMP-dependent protein kinase 1 (Homo sapiens); conditions: at 10 µM
[13] = molecular target: T4, cGMP-dependent protein kinase 1 (Homo sapiens); conditions: at 1 µM; remark: listed apart in the source
[14] = molecular target: T4, cGMP-dependent protein kinase 1 (Homo sapiens); conditions: at 10 µM; remark: listed apart in the source
[15] = molecular target: T5, MAP kinase-activated protein kinase 5 (Homo sapiens) (UniProt Q8IW41); conditions: at 1 µM
T5 sequence (whole entry): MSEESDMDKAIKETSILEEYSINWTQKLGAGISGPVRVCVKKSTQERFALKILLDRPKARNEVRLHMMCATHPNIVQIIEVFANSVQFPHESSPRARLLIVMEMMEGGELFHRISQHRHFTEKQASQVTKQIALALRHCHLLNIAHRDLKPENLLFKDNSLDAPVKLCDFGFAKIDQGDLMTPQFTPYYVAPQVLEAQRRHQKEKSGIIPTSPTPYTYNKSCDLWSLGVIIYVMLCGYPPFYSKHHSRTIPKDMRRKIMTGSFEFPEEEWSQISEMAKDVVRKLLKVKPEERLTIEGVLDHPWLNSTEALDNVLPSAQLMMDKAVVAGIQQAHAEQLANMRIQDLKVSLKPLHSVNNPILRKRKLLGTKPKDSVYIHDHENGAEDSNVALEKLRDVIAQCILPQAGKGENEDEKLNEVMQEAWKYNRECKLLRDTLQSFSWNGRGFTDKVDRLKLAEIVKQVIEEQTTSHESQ

[16] = molecular target: T5, MAP kinase-activated protein kinase 5 (Homo sapiens); conditions: at 10 µM
[17] = molecular target: Serine/threonine-protein kinase N2 (Homo sapiens) (UniProt Q16513); conditions: at 1 µM
[18] = molecular target: Serine/threonine-protein kinase N2 (Homo sapiens) (UniProt Q16513); conditions: at 10 µM
[19] = molecular target: Tyrosine-protein kinase FRK (Homo sapiens) (UniProt P42685); conditions: at 1 µM
[20] = molecular target: Tyrosine-protein kinase FRK (Homo sapiens) (UniProt P42685); conditions: at 10 µM

Sequence of Protein kinase C theta type (Homo sapiens) (Q04759 whole entry, looked up): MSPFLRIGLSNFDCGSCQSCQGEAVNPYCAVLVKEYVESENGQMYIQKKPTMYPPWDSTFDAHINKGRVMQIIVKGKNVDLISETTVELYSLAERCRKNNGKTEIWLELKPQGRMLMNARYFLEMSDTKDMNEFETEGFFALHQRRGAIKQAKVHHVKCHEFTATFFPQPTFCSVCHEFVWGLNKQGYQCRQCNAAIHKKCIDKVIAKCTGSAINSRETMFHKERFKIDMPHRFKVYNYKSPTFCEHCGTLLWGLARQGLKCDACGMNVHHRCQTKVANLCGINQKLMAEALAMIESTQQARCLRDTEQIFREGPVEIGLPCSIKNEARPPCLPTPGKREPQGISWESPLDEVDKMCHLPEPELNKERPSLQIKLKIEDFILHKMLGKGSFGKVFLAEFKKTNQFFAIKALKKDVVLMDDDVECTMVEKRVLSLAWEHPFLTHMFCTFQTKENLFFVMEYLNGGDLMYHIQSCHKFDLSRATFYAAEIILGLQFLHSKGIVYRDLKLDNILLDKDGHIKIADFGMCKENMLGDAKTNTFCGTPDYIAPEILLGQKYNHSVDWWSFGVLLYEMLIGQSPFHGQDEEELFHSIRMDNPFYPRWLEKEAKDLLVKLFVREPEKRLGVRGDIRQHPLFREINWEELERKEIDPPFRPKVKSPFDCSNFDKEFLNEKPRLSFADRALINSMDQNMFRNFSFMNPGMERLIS
Sequence of Serine/threonine-protein kinase N2 (Homo sapiens) (Q16513 whole entry, looked up): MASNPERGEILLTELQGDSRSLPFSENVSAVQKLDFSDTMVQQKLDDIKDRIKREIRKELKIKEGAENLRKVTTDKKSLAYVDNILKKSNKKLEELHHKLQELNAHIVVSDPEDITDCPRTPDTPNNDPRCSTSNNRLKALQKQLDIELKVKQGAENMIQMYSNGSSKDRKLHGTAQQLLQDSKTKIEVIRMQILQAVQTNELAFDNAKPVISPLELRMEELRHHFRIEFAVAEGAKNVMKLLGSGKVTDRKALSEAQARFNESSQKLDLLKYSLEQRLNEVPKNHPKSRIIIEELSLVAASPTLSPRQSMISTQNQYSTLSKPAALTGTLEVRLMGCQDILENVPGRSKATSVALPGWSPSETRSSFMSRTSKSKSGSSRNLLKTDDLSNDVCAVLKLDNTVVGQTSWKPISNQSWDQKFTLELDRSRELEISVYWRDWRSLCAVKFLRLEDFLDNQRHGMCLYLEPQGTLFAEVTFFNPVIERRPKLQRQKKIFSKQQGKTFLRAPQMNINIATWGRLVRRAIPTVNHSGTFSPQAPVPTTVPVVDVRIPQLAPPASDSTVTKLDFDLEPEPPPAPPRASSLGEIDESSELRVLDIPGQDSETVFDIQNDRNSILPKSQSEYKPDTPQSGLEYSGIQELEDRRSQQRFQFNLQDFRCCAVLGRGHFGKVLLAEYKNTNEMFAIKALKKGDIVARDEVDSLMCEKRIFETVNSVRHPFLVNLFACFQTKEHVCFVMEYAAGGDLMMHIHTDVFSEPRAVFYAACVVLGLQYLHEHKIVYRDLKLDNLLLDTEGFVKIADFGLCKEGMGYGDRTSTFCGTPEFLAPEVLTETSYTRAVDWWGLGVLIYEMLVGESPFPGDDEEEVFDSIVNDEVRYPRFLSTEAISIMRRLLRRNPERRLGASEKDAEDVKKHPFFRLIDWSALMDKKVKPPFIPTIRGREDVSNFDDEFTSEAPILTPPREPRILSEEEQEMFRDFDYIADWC
Sequence of Tyrosine-protein kinase FRK (Homo sapiens) (P42685 whole entry): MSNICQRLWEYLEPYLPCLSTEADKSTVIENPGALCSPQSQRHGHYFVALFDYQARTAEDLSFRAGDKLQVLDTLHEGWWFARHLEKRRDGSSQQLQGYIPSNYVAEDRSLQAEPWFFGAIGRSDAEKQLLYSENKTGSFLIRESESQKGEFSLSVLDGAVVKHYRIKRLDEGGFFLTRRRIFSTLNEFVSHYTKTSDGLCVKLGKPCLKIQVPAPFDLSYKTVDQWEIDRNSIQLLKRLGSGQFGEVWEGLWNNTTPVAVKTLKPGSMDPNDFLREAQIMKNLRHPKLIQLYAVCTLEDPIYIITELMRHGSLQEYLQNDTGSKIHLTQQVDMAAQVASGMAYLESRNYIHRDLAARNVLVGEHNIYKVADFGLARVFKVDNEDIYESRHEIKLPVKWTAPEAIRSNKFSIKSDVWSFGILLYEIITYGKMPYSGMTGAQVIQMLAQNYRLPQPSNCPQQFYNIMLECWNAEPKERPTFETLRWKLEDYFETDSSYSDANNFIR
Sequence of Protein kinase C eta type (Homo sapiens) (P24723 whole entry): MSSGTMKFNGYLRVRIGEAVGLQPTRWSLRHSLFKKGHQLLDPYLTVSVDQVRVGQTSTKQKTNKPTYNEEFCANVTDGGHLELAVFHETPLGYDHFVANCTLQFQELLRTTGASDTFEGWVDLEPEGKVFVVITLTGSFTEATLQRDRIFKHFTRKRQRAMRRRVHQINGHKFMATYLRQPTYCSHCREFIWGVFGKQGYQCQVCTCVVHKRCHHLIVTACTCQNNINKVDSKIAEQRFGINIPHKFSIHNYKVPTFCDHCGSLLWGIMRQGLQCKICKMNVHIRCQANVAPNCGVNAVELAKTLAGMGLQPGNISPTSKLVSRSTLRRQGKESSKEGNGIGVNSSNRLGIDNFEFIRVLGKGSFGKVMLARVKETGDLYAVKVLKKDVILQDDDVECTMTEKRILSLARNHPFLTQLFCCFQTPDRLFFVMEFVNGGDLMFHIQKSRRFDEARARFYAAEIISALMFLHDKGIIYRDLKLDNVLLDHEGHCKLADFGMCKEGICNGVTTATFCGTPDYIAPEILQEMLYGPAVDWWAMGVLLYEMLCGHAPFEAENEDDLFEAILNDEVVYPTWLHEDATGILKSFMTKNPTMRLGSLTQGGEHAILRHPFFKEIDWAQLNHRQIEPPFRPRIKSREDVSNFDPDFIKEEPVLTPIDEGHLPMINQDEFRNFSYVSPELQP

Row | Structure (SMILES) | residual activity [1] [%] | residual activity [2] [%] | residual activity [3] [%] | residual activity [4] [%] | residual activity [5] | residual activity [6] [%] | residual activity [7] [%] | residual activity [8] [%] | residual activity [9] [%] | residual activity [10] [%] | residual activity [11] [%] | residual activity [12] [%] | residual activity [13] [%] | residual activity [14] [%] | residual activity [15] [%] | residual activity [16] [%] | residual activity [17] [%] | residual activity [18] [%] | residual activity [19] [%] | residual activity [20] [%]
1 | Nc1ccc2ncnc(NCCc3ccc(Oc4ccccc4)cc3)c2c1 | 102 | 90 | 108 | 105 | 113% (inactive) | 111 | 91 | 82 | 107 | 102 | 108 | 109 | 86 | 75 | 89 | 90 | 98 | 78 | 93 | 109
2 | Oc1ccc(Nc2nc(-c3ccc(Cl)cc3)cs2)cc1 | 78 | 79 | 100 | 114 | 109% (inactive) | 103 | 94 | 100 | 106 | 93 | 100 | 99 | 113 | 111 | 115 | 69 | 110 | 107 | 104 | 118
3 | O=C1c2ccccc2-[n+]2ccc3c([nH]c4ccccc43)c21 | 72 | 80 | 93 | 99 | 100% (inactive) | 105 | 83 | 71 | 101 | 100 | 94 | 116 | 83 | 75 | 119 | 124 | 86 | 92 | 95 | 92
